For 4 compounds, outcome and AC50 results are on record in PubChem BioAssay (EPA / NIEHS).

“And” between values parts separate entries of the source, which are not always exact repeats. Equal values may be shown once. The source made the active and inactive calls. How the source made its calls: active means hit-call score of the fitted dose curve at least 0.9, where 1 is the maximum; inactive means score below 0.9.

Assay [1] is described as follows: ATG_DR4_LXR_CIS: Attagene CIS-FACTORIAL HepG2 Assay for human Liver X Receptor (LXR), DR4 submotif (AID 2282929). The following applies: HepG2 Attagene DR4 cis-reporter, mRNA transcription; AC50: actives raise or lower the signal unless noted; outcome: actives raise or lower the signal unless noted. The essentials: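 Cells were transfected with multiple reporter transcription units, exposed to chemicals for 24 hours, then lysed for RNA. Reporter mRNA induction was measured by RT-PCR with capillary electrophoresis detection and fitted in both directions relative to DMSO.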

For assay [2], the target named is Aryl hydrocarbon receptor (Homo sapiens) (UniProt P35869). The assay is described as follows: ATG_Ahr_CIS: Attagene CIS-FACTORIAL HepG2 Assay for human Aryl Hydrocarbon Receptor (Ahr) (AID 2282930). The following applies: HepG2 AhR cis-factorial reporter transcription; actives raise or lower the signal. The essentials:
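Following 24 h of chemical dosing, transfected HepG2 liver cells with cis-driven reporter units were lysed for RNA; reporter mRNA was quantified via RT-PCR and capillary electrophoresis, and responses fitted bidirectionally from DMSO.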

The nature of assay [3]: ATG_AP_1_CIS: Attagene CIS-FACTORIAL HepG2 Assay for human Activator Protein 1 (AP-1) (AID 2282931). The settings on record: HepG2 Attagene cis-factorial AP-1 reporter mRNA; actives raise or lower the signal. In short, it runs like this:
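Endogenous transcription-factor activity in human HepG2 liver cells is read through a cis-promoter reporter transcript, sampled 24 h after dosing. Detection uses RT-PCR with capillary electrophoresis; values come from bidirectional fitting relative to DMSO.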

A short description of assay [4]: ATG_AP_2_CIS: Attagene CIS-FACTORIAL HepG2 Assay for human Activator Protein 2 (AP-2) (AID 2282932). The following applies: HepG2 AP-2 cis-reporter, Attagene transcription factor profiling; AC50: actives raise or lower the signal unless noted; outcome: actives raise or lower the signal unless noted. The essentials: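 HepG2 cells were transiently transfected with multiple cis-promoter reporter transcription units and dosed for 24 h. Reporter mRNA was measured by RT-PCR with capillary electrophoresis fluorescence; bidirectional fits relative to DMSO baseline.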

Assay [5] in a line: ATG_BRE_CIS: Attagene CIS-FACTORIAL HepG2 Assay for human Bone Morphogenetic Protein (BMP) Response Element (BRE) (AID 2282933). The settings on record: HepG2 BMP response element reporter, Attagene transcription factor profiling; actives raise or lower the signal. The essentials:
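Gain- or loss-of-signal was derived by bidirectional fitting against DMSO controls. The signal came from reporter mRNA, measured by RT-PCR and capillary electrophoresis, in HepG2 cells transiently carrying multiple reporter units and dosed for 24 h.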

The target of assay [6] is Retinoic acid receptor alpha (Homo sapiens) (UniProt P10276). The assay is described as follows: ATG_DR5_RAR_CIS: Attagene CIS-FACTORIAL HepG2 Assay for human Retinoic Acid Receptor Alpha (RARE), DR5 submotif (AID 2282934). The settings on record: HepG2 Attagene cis-factorial RARE DR5 reporter, mRNA; actives raise or lower the signal. In short, it runs like this: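 Transfected HepG2 reporter cells are exposed to chemicals for 24 h. Then RNA is extracted and the DR5 element reporter transcript is measured by RT-PCR and capillary electrophoresis, with bidirectional curve fitting relative to DMSO.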

The target in assay [7] is Transcription factor E2F1 (Homo sapiens) (UniProt Q01094). The assay is described as follows: ATG_E2F_CIS: Attagene CIS-FACTORIAL HepG2 Assay for human E2F Transcription Factor 1 (AID 2282935). The following applies: HepG2 Attagene cis-reporter, E2F reporter RNA transcripts; actives raise or lower the signal. The essentials:
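HepG2 cells transiently transfected with multiplexed cis-element reporter units, dosed for 24 h. Reporter mRNA measured by RT-PCR, 6-FAM primer-extension labeling, HpaI digestion and capillary electrophoresis; bidirectional fit versus DMSO baseline.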

Assay [8] is described as follows: ATG_M_61_CIS: Attagene CIS-FACTORIAL HepG2 Assay for M61 Transcription Factor (Internal Marker) (AID 2282937). The following applies: HepG2 Attagene CIS-FACTORIAL M61 internal marker reporter; actives raise or lower the signal. The essentials: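 Cells were transfected with reporter units under cis-regulatory promoters, treated with chemicals for 24 h, then lysed for RNA. Reporter transcripts were quantified by RT-PCR and capillary electrophoresis, and activity was fitted bidirectionally against DMSO.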

Assay [9] can be described thus: ATG_EGR_CIS: Attagene CIS-FACTORIAL HepG2 Assay for human Early Growth Response 1 (EGR1) (AID 2282938). The following applies: HepG2 Attagene CIS-FACTORIAL EGR reporter mRNA; actives raise or lower the signal. The essentials: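 Endogenous TF activity in HepG2 liver cells was gauged through cis-promoter reporter constructs transiently transfected. After 24 h dosing, reporter mRNA was quantified by RT-PCR and capillary electrophoresis, and curves fitted in both directions versus DMSO.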

A short description of assay [10]: ATG_ERE_CIS: Attagene CIS-FACTORIAL HepG2 Assay for Estrogen Response Element (ERE) (AID 2282940). The settings on record: HepG2 ERE cis-reporter, Attagene RNA transcript; actives raise or lower the signal. In short, it runs like this: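 HepG2, transient cis-reporter units, 24 h exposure. RNA isolated, oligo(dT) RT, reporter-specific PCR, FAM extension, HpaI cut, CE detection. Gain/loss-of-signal vs DMSO.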

Assay [11] in a line: ATG_Ets_CIS: Attagene CIS-FACTORIAL HepG2 Assay for human Erythroblast Transformation Specific (ETS) (AID 2282941). The following applies: HepG2 ETS cis-reporter transcription; AC50: actives raise or lower the signal unless noted; outcome: actives raise or lower the signal unless noted. The essentials:
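After transient cis-reporter transfection, HepG2 cells receive test chemical for 24 h. Reporter mRNA levels, measured by RT-PCR and capillary electrophoresis fluorescence, are analysed bidirectionally relative to the DMSO baseline.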

Assay [12] addresses Hepatocyte nuclear factor 3-beta (Homo sapiens) (UniProt Q9Y261). The assay is described as follows: ATG_FoxA2_CIS: Attagene CIS-FACTORIAL HepG2 Assay for human Forkhead box A2 (FOXA2) (AID 2282942). The following applies: HepG2 cis-reporter transcription factor activity, 24 h; actives raise or lower the signal. The essentials:
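Endogenous transcription factor activity was read in HepG2 cells carrying transiently transfected cis-promoter reporter units. After 24 h dosing, reporter mRNA was quantified by RT-PCR and capillary electrophoresis, and values fitted bidirectionally versus DMSO.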

Assay [13] in a line: ATG_FoxO_CIS: Attagene CIS-FACTORIAL HepG2 Assay for human Forkhead box O (FoxO) (AID 2282943). The settings on record: HepG2 Attagene cis-reporter, FoxO element, mRNA; actives raise or lower the signal. In short, it runs like this:
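24 h chemical exposure, HepG2 with transient cis-MRTU transfection. RNA extraction, oligo(dT) RT, reporter-specific PCR, primer-extension labelling, HpaI digestion, CE fragment analysis; bidirectional fit, DMSO baseline.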

A short description of assay [14]: ATG_GATA_CIS: Attagene CIS-FACTORIAL HepG2 Assay for human GATA Binding Protein (AID 2282944). The settings on record: HepG2 GATA cis-element reporter, Attagene multiplex mRNA; actives raise or lower the signal. The essentials: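 DMSO serves as negative control and baseline for bidirectional fitting of reporter mRNA changes. HepG2 cells bearing transiently transfected cis-promoter reporters were exposed 24 h; transcripts detected via RT-PCR and capillary electrophoresis.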

Assay [15] in a line: ATG_GLI_CIS: Attagene CIS-FACTORIAL HepG2 Assay for human Zinc Finger Protein GLI1 (AID 2282945). The following applies: HepG2, Attagene cis-factorial reporter mRNA, GLI element; actives raise or lower the signal. The essentials:
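HepG2 cells transiently transfected with cis-promoter multiplexed reporter units report endogenous transcription factor activity. After 24 h chemical exposure, reporter mRNA was quantified by RT-PCR, 6-FAM labelling, HpaI digestion and capillary electrophoresis, with bidirectional fitting against DMSO.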

For assay [16], the target named is Bile acid receptor (Homo sapiens) (UniProt Q96RI1). The assay is described as follows: ATG_IR1_CIS: Attagene CIS-FACTORIAL HepG2 Assay for human Nuclear Receptor Subfamily 1 Group H Member 4 (NR1H4), IR1 submotif (AID 2282946). The settings on record: IR1 reporter transcription, actives raise or lower the signal. In short, it runs like this:
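Transient MRTU transfection, HepG2; 24 h dosing; RNA → RT-PCR → 6-FAM primer extension → HpaI digest → capillary electrophoresis fluorescence. Gain/loss of signal fitted relative to DMSO.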

A short description of assay [17]: ATG_GRE_CIS: Attagene CIS-FACTORIAL HepG2 Assay for human Glucocorticoid Response Elements (GRE) (AID 2282947). The following applies: HepG2 GRE cis-reporter, Attagene multiplex mRNA; AC50: actives raise or lower the signal unless noted; outcome: actives raise or lower the signal unless noted. In short, it runs like this:
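HepG2 cells transiently transfected with multiple cis-promoter reporter units measure endogenous TF activity; 24 h compound exposure. Reporter mRNA quantified by RT-PCR, FAM labelling, HpaI digestion and capillary electrophoresis; bidirectional fit vs DMSO baseline.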

Assay [18] in a line: ATG_ISRE_CIS: Attagene CIS-FACTORIAL HepG2 Assay for human Interferon Regulatory Factor 1 (IRF1) binding to an Interferon-Stimulated Response Element (ISRE) (AID 2282948). The following applies: HepG2 ISRE cis-reporter (Attagene), mRNA transcription readout; actives raise or lower the signal. The essentials: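 Quantitation relies on labelled RT-PCR fragments separated by capillary electrophoresis. Human HepG2 cells bearing cis-promoter reporter constructs were treated 24 h; DMSO served as baseline for bidirectional fitting.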

Assay [19] can be described thus: ATG_M_19_CIS: Attagene CIS-FACTORIAL HepG2 Assay for M19 Transcription Factor (Internal Marker) (AID 2282939). The following applies: HepG2 Attagene CIS-FACTORIAL M19 internal marker reporter; actives raise or lower the signal. In short, it runs like this:
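Following a 24 h exposure, RNA from transfected HepG2 cells was reverse-transcribed, PCR-amplified with reporter-specific primers, end-labelled with 6-FAM and HpaI-digested before capillary separation. Values represent gain or loss versus DMSO.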

Assay [20] in a line: ATG_E_Box_CIS: Attagene CIS-FACTORIAL HepG2 Assay for human Enhancer Box (E-box) (AID 2282936). The following applies: HepG2 E-box cis-reporter transcription, actives raise or lower the signal. The essentials: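 HepG2 cells transiently transfected with multiplexed cis-element reporter units sensing endogenous transcription factor activity; 24 h compound exposure. Reporter mRNA measured by RT-PCR, 6-FAM primer extension, HpaI digestion and capillary electrophoresis; bidirectional fit versus DMSO.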

Chain of Transcription factor E2F1 (Homo sapiens) (Q01094 whole entry, looked up): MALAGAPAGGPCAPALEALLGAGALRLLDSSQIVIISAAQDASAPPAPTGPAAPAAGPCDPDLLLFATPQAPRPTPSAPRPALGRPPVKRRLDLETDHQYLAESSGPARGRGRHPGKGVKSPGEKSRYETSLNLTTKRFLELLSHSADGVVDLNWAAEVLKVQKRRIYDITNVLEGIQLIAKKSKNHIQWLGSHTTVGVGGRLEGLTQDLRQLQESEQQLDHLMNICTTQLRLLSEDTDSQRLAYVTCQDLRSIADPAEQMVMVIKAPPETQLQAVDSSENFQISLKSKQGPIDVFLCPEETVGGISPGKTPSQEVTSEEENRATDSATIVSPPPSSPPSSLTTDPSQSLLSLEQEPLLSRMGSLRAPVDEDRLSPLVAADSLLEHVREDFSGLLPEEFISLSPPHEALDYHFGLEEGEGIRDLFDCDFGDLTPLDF
Chain of Retinoic acid receptor alpha (Homo sapiens) (P10276 whole entry, looked up): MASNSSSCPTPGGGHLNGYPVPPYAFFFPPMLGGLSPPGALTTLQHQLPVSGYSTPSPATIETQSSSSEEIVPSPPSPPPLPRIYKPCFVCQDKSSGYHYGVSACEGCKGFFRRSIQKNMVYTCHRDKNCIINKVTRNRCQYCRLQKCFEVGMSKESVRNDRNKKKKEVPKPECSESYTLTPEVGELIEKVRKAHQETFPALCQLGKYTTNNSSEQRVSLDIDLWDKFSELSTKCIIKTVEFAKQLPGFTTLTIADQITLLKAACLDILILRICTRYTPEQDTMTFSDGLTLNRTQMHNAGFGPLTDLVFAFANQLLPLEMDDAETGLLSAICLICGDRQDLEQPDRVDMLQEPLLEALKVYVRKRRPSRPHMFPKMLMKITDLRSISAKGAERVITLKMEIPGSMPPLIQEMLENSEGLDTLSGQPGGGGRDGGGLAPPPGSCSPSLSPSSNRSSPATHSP
Chain of Bile acid receptor (Homo sapiens) (Q96RI1 whole entry, looked up): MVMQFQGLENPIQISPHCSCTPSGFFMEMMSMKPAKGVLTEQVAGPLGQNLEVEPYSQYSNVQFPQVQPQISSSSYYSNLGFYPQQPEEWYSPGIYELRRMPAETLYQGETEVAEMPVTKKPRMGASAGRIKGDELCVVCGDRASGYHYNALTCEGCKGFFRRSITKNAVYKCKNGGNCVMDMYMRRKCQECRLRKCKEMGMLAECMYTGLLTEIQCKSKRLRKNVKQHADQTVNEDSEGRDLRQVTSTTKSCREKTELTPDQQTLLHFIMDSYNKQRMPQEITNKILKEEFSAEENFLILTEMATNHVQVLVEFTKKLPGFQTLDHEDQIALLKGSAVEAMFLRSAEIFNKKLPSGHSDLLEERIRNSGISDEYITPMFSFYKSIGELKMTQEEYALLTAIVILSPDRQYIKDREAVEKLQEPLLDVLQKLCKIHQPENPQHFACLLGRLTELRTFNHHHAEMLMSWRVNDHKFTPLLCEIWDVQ
Chain of Aryl hydrocarbon receptor (Homo sapiens) (P35869 whole entry, looked up): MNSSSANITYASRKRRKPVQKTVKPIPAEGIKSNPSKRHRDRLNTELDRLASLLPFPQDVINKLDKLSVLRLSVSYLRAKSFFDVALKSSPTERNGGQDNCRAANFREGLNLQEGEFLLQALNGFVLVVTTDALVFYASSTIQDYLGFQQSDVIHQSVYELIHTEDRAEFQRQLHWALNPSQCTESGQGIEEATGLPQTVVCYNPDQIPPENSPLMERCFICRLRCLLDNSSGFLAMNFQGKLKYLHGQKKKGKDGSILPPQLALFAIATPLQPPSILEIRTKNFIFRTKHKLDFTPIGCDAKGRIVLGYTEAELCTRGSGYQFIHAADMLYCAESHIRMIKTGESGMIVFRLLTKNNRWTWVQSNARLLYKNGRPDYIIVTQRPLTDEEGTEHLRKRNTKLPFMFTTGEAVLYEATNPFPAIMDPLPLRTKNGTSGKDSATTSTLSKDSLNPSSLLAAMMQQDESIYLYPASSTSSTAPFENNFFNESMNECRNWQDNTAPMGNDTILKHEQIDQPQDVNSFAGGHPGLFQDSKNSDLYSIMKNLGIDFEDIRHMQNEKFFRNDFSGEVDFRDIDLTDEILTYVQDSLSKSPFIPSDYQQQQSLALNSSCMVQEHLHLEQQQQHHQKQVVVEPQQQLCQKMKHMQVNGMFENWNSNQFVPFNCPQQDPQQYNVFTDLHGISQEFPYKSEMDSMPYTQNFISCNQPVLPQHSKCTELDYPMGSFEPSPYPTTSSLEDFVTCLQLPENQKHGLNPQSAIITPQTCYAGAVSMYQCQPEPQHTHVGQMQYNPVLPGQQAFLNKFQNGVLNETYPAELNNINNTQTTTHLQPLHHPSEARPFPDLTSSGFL
Chain of Hepatocyte nuclear factor 3-beta (Homo sapiens) (Q9Y261 whole entry, looked up): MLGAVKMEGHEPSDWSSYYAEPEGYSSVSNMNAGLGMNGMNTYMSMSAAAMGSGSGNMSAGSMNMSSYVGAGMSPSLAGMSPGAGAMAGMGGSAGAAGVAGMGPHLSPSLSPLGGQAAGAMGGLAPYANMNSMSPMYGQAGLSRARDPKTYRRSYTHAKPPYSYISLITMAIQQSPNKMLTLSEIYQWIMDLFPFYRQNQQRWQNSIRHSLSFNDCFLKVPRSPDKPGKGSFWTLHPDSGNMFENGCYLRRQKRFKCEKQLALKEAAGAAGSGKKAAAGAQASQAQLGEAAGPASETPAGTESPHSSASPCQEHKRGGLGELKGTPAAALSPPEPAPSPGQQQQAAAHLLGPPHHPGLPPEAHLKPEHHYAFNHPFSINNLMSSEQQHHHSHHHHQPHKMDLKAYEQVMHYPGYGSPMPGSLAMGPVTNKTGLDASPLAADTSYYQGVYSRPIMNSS

For the compound `NCc1cccc(CN)c1`, the outcome in [1], in [2], in assay [3], in assay [4], in [5] and in [6] was inactive. Moreover, the compound was called inactive in assay [7], in [8], in [9], in assay [10], in [11] and in [12]. Further, the outcome in assay [13], in assay [14], in assay [15], in [16], in assay [17] and in [18] was inactive.

Consider `O=S(=O)(O)C(F)(F)C(F)(F)C(F)(F)C(F)(F)C(F)(F)C(F)(F)C(F)(F)C(F)(F)C(F)(F)C(F)(F)F`, for which the AC50 was 8.16 µM (active) and 10.2 µM (active) in assay [1]; 50.1 µM (active) and 45.9 µM (active) in [2]; 22.4 µM (active) and 16.6 µM (active) in assay [3]. Further, the outcome in [4], in assay [5], in [6], in assay [7], in assay [8] and in [9] was inactive. Further, the call in [19], in [10], in assay [11], in assay [13], in [14] and in assay [15] was inactive. Further, the result in assay [16], in [17] and in [18] was inactive.

`C[C@]12CC[C@@H]3c4ccc(O)cc4CC[C@H]3[C@@H]1CC[C@@H]2OC(=O)CCC1CCCC1`: the AC50 in assay [1] was 14.8 µM (active); in [2], 126 µM (active); in assay [5], 58.2 µM (active); in assay [10] it was 0.0823 µM (active); in [13], 177 µM (active); in [15], 100 µM (active). In addition, the compound was classed as inactive in [3], in [4], in assay [6], in assay [7], in assay [8] and in assay [9]. Further, the compound was called inactive in assay [19], in [11], in [14], in assay [16], in [17] and in [18].

On to `CCc1cccc(CC)c1N(COC)C(=O)CS(=O)(=O)O`, for which the outcome in [1], in assay [2], in [3], in [4], in assay [5] and in assay [7] was inactive. Moreover, the outcome in [20], in [8], in assay [9], in assay [19], in assay [10] and in assay [11] was inactive. For the same compound, the compound was called inactive in assay [12], in [13], in assay [14], in [15], in assay [17] and in [18].

One may read the AC50 as the concentration at which the activity in the assay is half-maximal.
